# According to PMC8384837, “Expanding the binding specificity for RNA recognition by a PUF domain”:
# Substitutions are numbered along the chain they refer to.
# Key:
# Assay in all cases: yeast three-hybrid, YBZ-1, SC-Leu-His + 0.5 mM 3-AT, 4 days
# Conditions in all cases: tags: N-Gal4 AD-HA kept; label: inside an RPR1-promoter hybrid RNA with tandem MS2 sites; ssRNA
# PUM1 PUF domain R1-GRS = PUM1 PUF domain R1-GRS (Homo sapiens, UniProt Q14671 828-1176, S863G;Q867S)
# In short: (§1)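 Pumilio-1 PUF domain libraries, randomized (NNK) at the three base-contacting residues of each repeat, were co-expressed with matching RNA elements from a centromeric plasmid in strain YBZ-1 (LexA–MS2 coat fusion, HIS3 reporter). Transformants were plated on SC-Leu (input) and SC-Leu-His + 0.5 mM 3-AT (selection) for four days, and repeat regions were PCR-amplified and Illumina-sequenced. The interaction score is the log2 change in variant frequency from input to selection, with pseudocount 1 where absent.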
# PUM1 PUF domain R5-NDI = PUM1 PUF domain R5-NDI (Homo sapiens, UniProt Q14671 828-1176, C1007N;R1008D;Q1011I)
# In short: as §1
# PUM1 PUF domain R5-KYF = PUM1 PUF domain R5-KYF (Homo sapiens, UniProt Q14671 828-1176, C1007K;R1008Y;Q1011F)
# In short: as §1
# PUM1 PUF domain R5-SNR = PUM1 PUF domain R5-SNR (Homo sapiens, UniProt Q14671 828-1176, C1007S;R1008N;Q1011R)
# In short: as §1
# PUM1 PUF domain R5-DQR = PUM1 PUF domain R5-DQR (Homo sapiens, UniProt Q14671 828-1176, C1007D;R1008Q;Q1011R)
# In short: as §1
# PUM1 PUF domain R8-LWK = PUM1 PUF domain R8-LWK (Homo sapiens, UniProt Q14671 828-1176, N1122L;Y1123W;Q1126K)
# In short: as §1
# PUM1 PUF domain R6-TWL = molecular target: T1, PUM1 PUF domain R6-TWL (Homo sapiens, UniProt Q14671 828-1176, N1043T;Y1044W;Q1047L)
# T1 sequence: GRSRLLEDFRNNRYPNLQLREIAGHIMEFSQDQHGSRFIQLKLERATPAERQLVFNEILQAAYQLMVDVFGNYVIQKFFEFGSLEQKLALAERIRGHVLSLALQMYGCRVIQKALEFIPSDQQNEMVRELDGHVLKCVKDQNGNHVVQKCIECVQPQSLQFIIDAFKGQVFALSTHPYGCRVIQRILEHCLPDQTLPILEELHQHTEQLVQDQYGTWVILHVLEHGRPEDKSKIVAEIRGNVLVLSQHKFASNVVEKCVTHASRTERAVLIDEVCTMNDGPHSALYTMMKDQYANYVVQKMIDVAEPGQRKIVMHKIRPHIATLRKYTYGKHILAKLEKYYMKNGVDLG
# In short: as §1
# PUM1 PUF domain R3-ARC = PUM1 PUF domain R3-ARC (Homo sapiens, UniProt Q14671 828-1176, C935A;Q939C)
# In short: as §1
# PUM1 PUF domain R6-TYE = molecular target: T2, PUM1 PUF domain R6-TYE (Homo sapiens, UniProt Q14671 828-1176, N1043T;Q1047E)
# T2 sequence: T1 sequence with W217Y, L220E
# In short: as §1
# PUM1 PUF domain R8-QWN = PUM1 PUF domain R8-QWN (Homo sapiens, UniProt Q14671 828-1176, N1122Q;Y1123W;Q1126N)
# In short: as §1
sequence,measurement,setting,value
GGCUAGAACUAGUGGAUCCCCCGGCGCCCGGCGGCUCGAGCCCGGGUAAGUGUAAAUCGUCUGCAUGCCGCCGGGCGCCAUGCCUGCAGGUCGACUCUAGAAAACAUG,binding signal,PUM1 PUF domain R1-GRS,2.75 log2 enrichment (interaction score)
GGCUAGAACUAGUGGAUCCCCCGGCGCCCGGCGGCUCGAGCCCGGGUAAGUGUUAAUAGUCUGCAUGCCGCCGGGCGCCAUGCCUGCAGGUCGACUCUAGAAAACAUG,binding signal,PUM1 PUF domain R5-NDI,3.04 log2 enrichment (interaction score)
same,binding signal,PUM1 PUF domain R5-KYF,3.92 log2 enrichment (interaction score)
same,binding signal,PUM1 PUF domain R5-SNR,4.01 log2 enrichment (interaction score)
same,binding signal,PUM1 PUF domain R5-DQR,1.66 log2 enrichment (interaction score)
GGCUAGAACUAGUGGAUCCCCCGGCGCCCGGCGGCUCGAGCCCGGGUAAGUGUCAAUAGUCUGCAUGCCGCCGGGCGCCAUGCCUGCAGGUCGACUCUAGAAAACAUG,binding signal,PUM1 PUF domain R5-SNR,6.17 log2 enrichment (interaction score)
same,binding signal,PUM1 PUF domain R5-DQR,3.91 log2 enrichment (interaction score)
GGCUAGAACUAGUGGAUCCCCCGGCGCCCGGCGGCUCGAGCCCGGGUAAGUGUAAAUAGUCUGCAUGCCGCCGGGCGCCAUGCCUGCAGGUCGACUCUAGAAAACAUG,binding signal,PUM1 PUF domain R8-LWK,4.16 log2 enrichment (interaction score)
same,binding signal,PUM1 PUF domain R6-TWL,0.99 log2 enrichment (interaction score)
same,binding signal,PUM1 PUF domain R3-ARC,3.8 log2 enrichment (interaction score)
GGCUAGAACUAGUGGAUCCCCCGGCGCCCGGCGGCUCGAGCCCGGGUAAGUGAAAAUAGUCUGCAUGCCGCCGGGCGCCAUGCCUGCAGGUCGACUCUAGAAAACAUG,binding signal,PUM1 PUF domain R6-TYE,3.51 log2 enrichment (interaction score)
same,binding signal,PUM1 PUF domain R6-TWL,5.21 log2 enrichment (interaction score)
GGCUAGAACUAGUGGAUCCCCCGGCGCCCGGCGGCUCGAGCCCGGGUAAGUGUAAGUAGUCUGCAUGCCGCCGGGCGCCAUGCCUGCAGGUCGACUCUAGAAAACAUG,binding signal,PUM1 PUF domain R3-ARC,0.43 log2 enrichment (interaction score)
GGCUAGAACUAGUGGAUCCCCCGGCGCCCGGCGGCUCGAGCCCGGGUAAGCGUAAAUAGUCUGCAUGCCGCCGGGCGCCAUGCCUGCAGGUCGACUCUAGAAAACAUG,binding signal,PUM1 PUF domain R8-QWN,3.25 log2 enrichment (interaction score)
GGCUAGAACUAGUGGAUCCCCCGGCGCCCGGCGGCUCGAGCCCGGGUAAGUGUAAUUAGUCUGCAUGCCGCCGGGCGCCAUGCCUGCAGGUCGACUCUAGAAAACAUG,binding signal,PUM1 PUF domain R3-ARC,1.82 log2 enrichment (interaction score)
